Screening results deposited in PubChem by National Center for Advancing Translational Sciences (NCATS).
In the library only some 9.2% were active in any assay of this set; here they are far more common.
NPC1 promoter act = activators of NPC1 promoter. Huh7 NPC1 promoter luciferase reporter, 24 h. Potency, µM (titrated, usually from 9.22 µM), most hits filed as activators. 2.4% of 320,000 active; further: nearly all actives have a fitted effect of over 60% in size
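Readout is luciferase luminescence, reflecting NPC1 promoter activation in stably transfected Huh7 cells after 24 h compound exposure at 37 °C in reduced-serum medium with 10% FBS.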
FLuc modulator = counter-screen for miR-21 project: firefly luciferase inhibitors or activators; P08659; purified FLuc, Km substrates, luminescence inhibition; Potency, µM (series often up to 57.5 µM), usual class: inhibitors; 6.9% of 360,000 active; further: nearly all actives have a fitted effect of over 55% in size
Target sequence (P08659 whole entry, looked up): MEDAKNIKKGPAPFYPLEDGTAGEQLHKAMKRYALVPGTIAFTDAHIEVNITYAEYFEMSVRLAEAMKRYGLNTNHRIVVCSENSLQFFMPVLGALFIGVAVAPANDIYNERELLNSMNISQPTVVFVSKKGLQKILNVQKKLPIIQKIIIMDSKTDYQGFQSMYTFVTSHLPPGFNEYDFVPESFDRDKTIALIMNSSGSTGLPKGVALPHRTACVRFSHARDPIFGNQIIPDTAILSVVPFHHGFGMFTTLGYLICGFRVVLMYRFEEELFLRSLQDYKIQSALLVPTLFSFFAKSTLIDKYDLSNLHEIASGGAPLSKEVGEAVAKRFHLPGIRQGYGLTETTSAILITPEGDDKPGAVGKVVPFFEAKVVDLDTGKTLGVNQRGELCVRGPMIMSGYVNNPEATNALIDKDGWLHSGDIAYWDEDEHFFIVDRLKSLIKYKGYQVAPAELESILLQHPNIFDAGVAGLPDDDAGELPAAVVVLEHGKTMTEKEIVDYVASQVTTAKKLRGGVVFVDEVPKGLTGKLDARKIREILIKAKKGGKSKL
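Purified P. pyralis luciferase (10nM final) with 10uM D-luciferin and 10uM ATP (Km levels) in 50mM Tris acetate pH 7.5, 10mM Mg acetate, 0.01% Tween-20, 0.05% BSA; qHTS 6-point titration, ~60 µM downward; luminescence read.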
ELG1 repair inh = inhibitors of ELG1-dependent DNA repair in HEK293T cells; HEK293T ELG1-luciferase reporter, luminescence, 16 h; DNA damage induced by 5-fluorouridine; Potency, µM (top dose mostly 46.1 µM), usual class: inhibitors; 2.3% of 330,000 active; further: nearly all actives have a fitted effect of over 55% in size
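Luminescence from the luciferase reporter, measured 30 min after ONE-Glo reagent at room temperature, was the read-out. Beforehand, 2,000 cells per well were exposed for 16 hr at 37 °C to 5-fluorouridine together with compound or vehicle.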
Rab9 prom act = activates the Rab9 promoter; Potency, µM (highest dose often 9.22 µM), most hits filed as activators; AID 485297; 2.8% of 320,000 active; Huh7 Rab9 promoter-luciferase reporter, luminescence, 24 h; further: nearly all actives have a fitted effect of over 60% in size
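Quantitative HTS format; Huh7 Rab9-luciferase reporter cells (1500/well) receive compound 2 h post-plating, incubate 24 h at 37 °C, then get luciferase reagent for 10 min before luminescence reading.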
ELG1 genotox = induces genotoxicity in HEK293T cells with luciferase-tagged ELG1; AID 504466; Potency, µM (highest dose often 46 µM), hits mostly activators; 1.3% of 330,000 active; HEK293T ELG1-luciferase reporter, luminescence, 16 h; further: nearly all actives have a fitted effect of over 60% in size
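Luminescence read-out: rising ELG1-luciferase signal, reflecting elevated ELG1 protein under genetic stress, flags genotoxic compounds. Cells were treated for 16 hr at 37 °C before ONE-Glo detection.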
SMN2 splice up = increases expression of the SMN2 splice variant. AID 1458. HEK293 SMN2-luciferase splicing reporter, luminescence, 30-36 h. 2.8% of 210,000 active. Potency, µM (doses to about 46.1 µM), most hits filed as activators; further: nearly all actives have a fitted effect of over 55% in size
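HEK293 cells carry an SMN2 […]–luciferase reporter in which exon 7 inclusion puts luciferase in frame. Cells were plated 10-12 h before compound addition, then incubated 30-36 h at 37C. ONE-Glo luminescence was read; sodium butyrate at 4.5 mM final served as control.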
Each line names hits and unclear results; the compound was inactive in the other large screens. The call rests on the fitted dose curve; in most records, active means well fitted curve in the direction sought with a large enough effect; inconclusive means small, poorly fitted or top-dose-only effect, or another doubt; inactive means no such curve, though single readings can be large; an effect the other way counts as inactive or inconclusive.

O=C(/C=C/c1ccco1)Nc1ccc(F)cc1	NPC1 promoter act 3.98µM, FLuc modulator 13.5µM, Rab9 prom act 3.98µM (no result: ELG1 repair inh, ELG1 genotox, SMN2 splice up)
Cc1ccc(CSC2=Nc3ccccc3C3=NC(=O)CN23)cc1	SMN2 splice up inconclusive
COc1ccc(OC(=O)c2cnc3n(c2=O)CCS3)cc1	ELG1 repair inh inconclusive (no result: SMN2 splice up)
CN(C)C(=O)c1cc(C(=O)Cc2ccccc2)c[nH]1	none (no result: SMN2 splice up)
COC(=O)c1ccc2c(=O)n(CCCCCC(=O)NCCc3ccccc3)c(=O)[nH]c2c1	none (no result: NPC1 promoter act, ELG1 repair inh, Rab9 prom act, ELG1 genotox, SMN2 splice up)
Cc1c(C(=O)Nc2cc(S(=O)(=O)N3CCOCC3)ccc2N2CCOCC2)oc2ccccc12	ELG1 repair inh 16µM
CCOC(=O)c1cccc(Nc2nc(C(=O)OCC)nc3ccccc23)c1	none (no result: NPC1 promoter act, ELG1 repair inh, Rab9 prom act, ELG1 genotox, SMN2 splice up)
O=C(NNC(=O)c1ccccc1F)c1ccco1	ELG1 repair inh inconclusive (no result: SMN2 splice up)
COc1cccc(/C=N/NC(=O)CNC(=O)c2ccncc2)c1O	ELG1 genotox inconclusive (no result: SMN2 splice up)
O=C(c1cc(-c2cccs2)on1)N1CCc2ccccc2C1	FLuc modulator 19µM, ELG1 repair inh inconclusive
O=C(O)c1ccc(N/N=C/C=C/c2ccccc2[N+](=O)[O-])cc1	NPC1 promoter act 1.4µM, FLuc modulator 3.4µM, ELG1 repair inh inconclusive, Rab9 prom act 1.4µM, ELG1 genotox inconclusive, SMN2 splice up 8.9µM
COc1ccc(OCc2n[nH]c(=S)n2-c2ccc(C)cc2)cc1	none
CCOC(=O)c1ccccc1NC(=O)c1cc2c(s1)-c1ccccc1SC2	none (no result: NPC1 promoter act, ELG1 repair inh, Rab9 prom act, ELG1 genotox)
COc1ccc(C(=O)NCCc2ccccc2)cc1OC	NPC1 promoter act inconclusive, FLuc modulator inconclusive, ELG1 repair inh inconclusive, Rab9 prom act 4µM (no result: SMN2 splice up)
CCOc1cnc(-c2ccc(OC)cc2)o1	NPC1 promoter act 2.5µM, FLuc modulator 9.5µM, ELG1 repair inh inconclusive, Rab9 prom act inconclusive, ELG1 genotox inconclusive, SMN2 splice up inconclusive
Cc1occc1C(=O)Nc1ccccc1C(=O)O	FLuc modulator 27µM, ELG1 repair inh inconclusive, ELG1 genotox inconclusive
COc1cc(SC)ccc1C(=O)Nc1nc2ccccc2[nH]1	FLuc modulator 0.0135µM, ELG1 repair inh inconclusive (no result: SMN2 splice up)
O=C(COc1ccccc1)Nc1cccc(-c2nc3ccccc3[nH]2)c1	FLuc modulator 17µM, ELG1 repair inh inconclusive, SMN2 splice up inconclusive
CN=c1scc(C)n1/N=C/c1cc(Br)c(O)c(OC)c1	FLuc modulator 17µM, ELG1 repair inh inconclusive, SMN2 splice up inconclusive
Cc1cc(/C=C(\C#N)c2nnc(N3CCOCC3)n2-c2ccccc2)c(C)n1-c1ccccc1	FLuc modulator 17µM
COc1ccc(-n2ncc3c(NCc4cccnc4)ncnc32)cc1	NPC1 promoter act 1.3µM, FLuc modulator 6.7µM, ELG1 repair inh inconclusive, Rab9 prom act 1µM, ELG1 genotox inconclusive (no result: SMN2 splice up)
CCOC(=O)C1CCN(C(=O)COc2ccc(Br)cc2C)CC1	none
COC(=O)c1cc2oc3ccccc3c2n1Cc1ccc(Cl)cc1	none (no result: NPC1 promoter act, ELG1 repair inh, Rab9 prom act, ELG1 genotox)
COc1ccccc1NC(=O)N1CCN(c2cc(-c3ccccc3)nc3ncnn23)CC1	ELG1 repair inh 13µM
O=C(CN1C(=O)/C(=C/c2cccc(Cl)c2)SC1=S)NC1C=CS(=O)(=O)C1 (configuration not stated)	FLuc modulator 2.7µM (no result: SMN2 splice up)
C=CCOc1ccc(C(=O)NC2CCCCC2)cc1	NPC1 promoter act inconclusive, FLuc modulator 12µM, ELG1 repair inh inconclusive, Rab9 prom act inconclusive, ELG1 genotox inconclusive (no result: SMN2 splice up)
CC(=O)Nc1c(-c2ccc3ccccc3c2)nc2ccccn12	NPC1 promoter act inconclusive, FLuc modulator 1.9µM, ELG1 repair inh inconclusive, Rab9 prom act inconclusive, ELG1 genotox 20.6µM (no result: SMN2 splice up)
CCOC(=O)C1CCCN(c2ncnc3c2nnn3C)C1 (configuration not stated)	none (no result: NPC1 promoter act, ELG1 repair inh, Rab9 prom act, ELG1 genotox, SMN2 splice up)
CCOc1ccccc1CNC(=O)c1cnc2sc(N3CCOCC3)nn2c1=O	none (no result: NPC1 promoter act, ELG1 repair inh, Rab9 prom act, ELG1 genotox, SMN2 splice up)
